Measurements from PMC11006913.

Assays:
Assay in all cases: PBM; 200 nM protein, PBS
Conditions in all cases: dsDNA, one strand shown
ALX3 [1] = target: ALX3 (Homo sapiens, UniProt O95076 139-225, N203Q)
ALX3 [2] = target: ALX3 (Homo sapiens, UniProt O95076 139-225)
ALX3 [3] = target: ALX3 (Homo sapiens, UniProt O95076 139-225, L168Q)
ALX3 [4] = target: ALX3 (Homo sapiens, UniProt O95076 139-225, L168V)
ALX3 [5] = target: ALX3 (Homo sapiens, UniProt O95076 139-225, N203S)
HOXD13 [6] = target: HOXD13 (Homo sapiens, UniProt P35453 263-343, T313R)
HOXD13 [7] = target: HOXD13 (Homo sapiens, UniProt P35453 263-343)
HOXD13 [8] = target: HOXD13 (Homo sapiens, UniProt P35453 263-343, T313A)
VAX1 [9] = target: VAX1 (Homo sapiens, UniProt Q5SQQ9 86-172)
VAX1 [10] = target: VAX1 (Homo sapiens, UniProt Q5SQQ9 86-172, T142I)
VAX1 [11] = target: VAX1 (Homo sapiens, UniProt Q5SQQ9 86-172, K157R)
HOXC10 = HOXC10 (Homo sapiens, UniProt Q9NYD6 254-340, K271E)
Sequence of HOXC10 (Q9NYD6 254-340 K271E): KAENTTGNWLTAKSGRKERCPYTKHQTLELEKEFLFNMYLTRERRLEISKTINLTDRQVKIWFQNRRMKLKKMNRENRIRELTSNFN

Sequence of ALX3 (Homo sapiens, UniProt O95076 139-225, N203S) (O95076 139-225 N203S): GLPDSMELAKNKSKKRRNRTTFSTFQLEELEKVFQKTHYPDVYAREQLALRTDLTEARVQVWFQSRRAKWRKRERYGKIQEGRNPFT
Sequence of ALX3 (Homo sapiens, UniProt O95076 139-225) (O95076 139-225): as the sequence (O95076 139-225 N203S) above, with S65N counted along it
Sequence of ALX3 (Homo sapiens, UniProt O95076 139-225, N203Q) (O95076 139-225 N203Q): as the sequence (O95076 139-225 N203S) above, with S65Q counted along it
Sequence of HOXD13 (Homo sapiens, UniProt P35453 263-343, T313R) (P35453 263-343 T313R): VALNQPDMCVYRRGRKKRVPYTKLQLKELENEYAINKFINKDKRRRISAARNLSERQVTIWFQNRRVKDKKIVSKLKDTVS
Sequence of HOXD13 (Homo sapiens, UniProt P35453 263-343, T313A) (P35453 263-343 T313A): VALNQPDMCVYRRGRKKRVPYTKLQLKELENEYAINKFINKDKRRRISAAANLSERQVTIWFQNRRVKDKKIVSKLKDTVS
Sequence of HOXD13 (Homo sapiens, UniProt P35453 263-343) (P35453 263-343): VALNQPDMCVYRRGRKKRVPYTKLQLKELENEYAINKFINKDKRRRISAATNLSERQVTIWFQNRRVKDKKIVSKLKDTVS
Sequence of VAX1 (Homo sapiens, UniProt Q5SQQ9 86-172, K157R) (Q5SQQ9 86-172 K157R): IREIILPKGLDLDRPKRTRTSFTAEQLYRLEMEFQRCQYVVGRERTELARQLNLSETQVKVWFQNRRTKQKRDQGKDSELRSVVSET
Sequence of ALX3 (Homo sapiens, UniProt O95076 139-225, L168V) (O95076 139-225 L168V): as the sequence (O95076 139-225 N203S) above, with L30V, S65N counted along it
Sequence of VAX1 (Homo sapiens, UniProt Q5SQQ9 86-172, T142I) (Q5SQQ9 86-172 T142I): as the sequence (Q5SQQ9 86-172 K157R) above, with T57I, R72K counted along it
Sequence of VAX1 (Homo sapiens, UniProt Q5SQQ9 86-172) (Q5SQQ9 86-172): as the sequence (Q5SQQ9 86-172 K157R) above, with R72K counted along it
Sequence of ALX3 (Homo sapiens, UniProt O95076 139-225, L168Q) (O95076 139-225 L168Q): as the sequence (O95076 139-225 N203S) above, with L30Q, S65N counted along it

## CCTAACAG
ALX3 [1]
  binding signal: 8.02 upbm affinity estimate (log intensity, higher = more binding, comparable within an allelic series)
ALX3 [2]
  binding signal: 8.92 upbm affinity estimate (log intensity, higher = more binding, comparable within an allelic series)
ALX3 [3]
  binding signal: 8.23 upbm affinity estimate (log intensity, higher = more binding, comparable within an allelic series)
ALX3 [4]
  binding signal: 8.19 upbm affinity estimate (log intensity, higher = more binding, comparable within an allelic series)
ALX3 [5]
  binding signal: 8.09 upbm affinity estimate (log intensity, higher = more binding, comparable within an allelic series)

## AGTTACAG
ALX3 [1]
  binding signal: 8.16 upbm affinity estimate (log intensity, higher = more binding, comparable within an allelic series)
ALX3 [2]
  binding signal: 8.82 upbm affinity estimate (log intensity, higher = more binding, comparable within an allelic series)
ALX3 [5]
  binding signal: 8.25 upbm affinity estimate (log intensity, higher = more binding, comparable within an allelic series)

## TTATAGAA
ALX3 [1]
  binding signal: 8.31 upbm affinity estimate (log intensity, higher = more binding, comparable within an allelic series)
ALX3 [2]
  binding signal: 9.6 upbm affinity estimate (log intensity, higher = more binding, comparable within an allelic series)
ALX3 [5]
  binding signal: 8.38 upbm affinity estimate (log intensity, higher = more binding, comparable within an allelic series)

## GCCACGGA
HOXD13 [6]
  binding signal: 9.56 upbm affinity estimate (log intensity, higher = more binding, comparable within an allelic series)
HOXD13 [7]
  binding signal: 9.61 upbm affinity estimate (log intensity, higher = more binding, comparable within an allelic series)
HOXD13 [8]
  binding signal: 9.69 upbm affinity estimate (log intensity, higher = more binding, comparable within an allelic series)

## CGTGCCCC
HOXD13 [6]
  binding signal: 9.51 upbm affinity estimate (log intensity, higher = more binding, comparable within an allelic series)
HOXD13 [7]
  binding signal: 9.62 upbm affinity estimate (log intensity, higher = more binding, comparable within an allelic series)
HOXD13 [8]
  binding signal: 9.71 upbm affinity estimate (log intensity, higher = more binding, comparable within an allelic series)

## CAATAATC
HOXD13 [6]
  binding signal: 10.2 upbm affinity estimate (log intensity, higher = more binding, comparable within an allelic series)
HOXD13 [7]
  binding signal: 11.2 upbm affinity estimate (log intensity, higher = more binding, comparable within an allelic series)
HOXD13 [8]
  binding signal: 11.1 upbm affinity estimate (log intensity, higher = more binding, comparable within an allelic series)

## CCAGTAAA
HOXD13 [6]
  binding signal: 10.4 upbm affinity estimate (log intensity, higher = more binding, comparable within an allelic series)
HOXD13 [7]
  binding signal: 11.5 upbm affinity estimate (log intensity, higher = more binding, comparable within an allelic series)
HOXD13 [8]
  binding signal: 11.2 upbm affinity estimate (log intensity, higher = more binding, comparable within an allelic series)

## CCCCTCGC
HOXD13 [6]
  binding signal: 9.62 upbm affinity estimate (log intensity, higher = more binding, comparable within an allelic series)
HOXD13 [7]
  binding signal: 9.63 upbm affinity estimate (log intensity, higher = more binding, comparable within an allelic series)
HOXD13 [8]
  binding signal: 9.67 upbm affinity estimate (log intensity, higher = more binding, comparable within an allelic series)

## CACCGCCA
HOXD13 [6]
  binding signal: 9.56 upbm affinity estimate (log intensity, higher = more binding, comparable within an allelic series)
HOXD13 [7]
  binding signal: 9.65 upbm affinity estimate (log intensity, higher = more binding, comparable within an allelic series)
HOXD13 [8]
  binding signal: 9.8 upbm affinity estimate (log intensity, higher = more binding, comparable within an allelic series)

## GGGAGAAC
HOXD13 [6]
  binding signal: 9.51 upbm affinity estimate (log intensity, higher = more binding, comparable within an allelic series)
HOXD13 [7]
  binding signal: 9.63 upbm affinity estimate (log intensity, higher = more binding, comparable within an allelic series)
HOXD13 [8]
  binding signal: 9.68 upbm affinity estimate (log intensity, higher = more binding, comparable within an allelic series)

## CGCAGCCC
HOXD13 [6]
  binding signal: 9.49 upbm affinity estimate (log intensity, higher = more binding, comparable within an allelic series)
HOXD13 [7]
  binding signal: 9.55 upbm affinity estimate (log intensity, higher = more binding, comparable within an allelic series)
HOXD13 [8]
  binding signal: 9.57 upbm affinity estimate (log intensity, higher = more binding, comparable within an allelic series)

## TCACTAAA
HOXD13 [6]
  binding signal: 10.1 upbm affinity estimate (log intensity, higher = more binding, comparable within an allelic series)
HOXD13 [7]
  binding signal: 10.6 upbm affinity estimate (log intensity, higher = more binding, comparable within an allelic series)

## GTTTATGA
HOXD13 [6]
  binding signal: 10.9 upbm affinity estimate (log intensity, higher = more binding, comparable within an allelic series)
HOXD13 [7]
  binding signal: 12 upbm affinity estimate (log intensity, higher = more binding, comparable within an allelic series)
HOXD13 [8]
  binding signal: 11.8 upbm affinity estimate (log intensity, higher = more binding, comparable within an allelic series)

## GGCCCACC
HOXD13 [6]
  binding signal: 9.47 upbm affinity estimate (log intensity, higher = more binding, comparable within an allelic series)
HOXD13 [7]
  binding signal: 9.38 upbm affinity estimate (log intensity, higher = more binding, comparable within an allelic series)
HOXD13 [8]
  binding signal: 9.5 upbm affinity estimate (log intensity, higher = more binding, comparable within an allelic series)

## CCGGCCGC
HOXD13 [6]
  binding signal: 9.39 upbm affinity estimate (log intensity, higher = more binding, comparable within an allelic series)
HOXD13 [7]
  binding signal: 9.4 upbm affinity estimate (log intensity, higher = more binding, comparable within an allelic series)
HOXD13 [8]
  binding signal: 9.32 upbm affinity estimate (log intensity, higher = more binding, comparable within an allelic series)

## CATCTTAA
HOXD13 [6]
  binding signal: 10.1 upbm affinity estimate (log intensity, higher = more binding, comparable within an allelic series)
HOXD13 [7]
  binding signal: 10.5 upbm affinity estimate (log intensity, higher = more binding, comparable within an allelic series)

## TCGGCCCA
HOXD13 [6]
  binding signal: 9.58 upbm affinity estimate (log intensity, higher = more binding, comparable within an allelic series)
HOXD13 [7]
  binding signal: 9.62 upbm affinity estimate (log intensity, higher = more binding, comparable within an allelic series)
HOXD13 [8]
  binding signal: 9.55 upbm affinity estimate (log intensity, higher = more binding, comparable within an allelic series)

## CATATAAA
HOXD13 [6]
  binding signal: 10.9 upbm affinity estimate (log intensity, higher = more binding, comparable within an allelic series)
HOXD13 [7]
  binding signal: 12.1 upbm affinity estimate (log intensity, higher = more binding, comparable within an allelic series)
HOXD13 [8]
  binding signal: 11.9 upbm affinity estimate (log intensity, higher = more binding, comparable within an allelic series)

## CACCGGTG
HOXD13 [6]
  binding signal: 9.69 upbm affinity estimate (log intensity, higher = more binding, comparable within an allelic series)
HOXD13 [7]
  binding signal: 9.58 upbm affinity estimate (log intensity, higher = more binding, comparable within an allelic series)
HOXD13 [8]
  binding signal: 9.72 upbm affinity estimate (log intensity, higher = more binding, comparable within an allelic series)

## CTTGTTAA
HOXD13 [6]
  binding signal: 10.6 upbm affinity estimate (log intensity, higher = more binding, comparable within an allelic series)
HOXD13 [7]
  binding signal: 11.8 upbm affinity estimate (log intensity, higher = more binding, comparable within an allelic series)
HOXD13 [8]
  binding signal: 11.7 upbm affinity estimate (log intensity, higher = more binding, comparable within an allelic series)

## GAGCCCAC
HOXD13 [6]
  binding signal: 9.49 upbm affinity estimate (log intensity, higher = more binding, comparable within an allelic series)
HOXD13 [7]
  binding signal: 9.6 upbm affinity estimate (log intensity, higher = more binding, comparable within an allelic series)
HOXD13 [8]
  binding signal: 9.72 upbm affinity estimate (log intensity, higher = more binding, comparable within an allelic series)

## AAGGGGGG
HOXD13 [6]
  binding signal: 9 upbm affinity estimate (log intensity, higher = more binding, comparable within an allelic series)
HOXD13 [7]
  binding signal: 9.33 upbm affinity estimate (log intensity, higher = more binding, comparable within an allelic series)
HOXD13 [8]
  binding signal: 9.26 upbm affinity estimate (log intensity, higher = more binding, comparable within an allelic series)

## GGAGCAAC
HOXD13 [6]
  binding signal: 9.51 upbm affinity estimate (log intensity, higher = more binding, comparable within an allelic series)
HOXD13 [7]
  binding signal: 9.53 upbm affinity estimate (log intensity, higher = more binding, comparable within an allelic series)
HOXD13 [8]
  binding signal: 9.56 upbm affinity estimate (log intensity, higher = more binding, comparable within an allelic series)

## CTTTACGA
HOXD13 [6]
  binding signal: 10.5 upbm affinity estimate (log intensity, higher = more binding, comparable within an allelic series)
HOXD13 [7]
  binding signal: 11.8 upbm affinity estimate (log intensity, higher = more binding, comparable within an allelic series)
HOXD13 [8]
  binding signal: 11.5 upbm affinity estimate (log intensity, higher = more binding, comparable within an allelic series)

## CTTGTAAA
HOXD13 [6]
  binding signal: 10.9 upbm affinity estimate (log intensity, higher = more binding, comparable within an allelic series)
HOXD13 [7]
  binding signal: 12.3 upbm affinity estimate (log intensity, higher = more binding, comparable within an allelic series)
HOXD13 [8]
  binding signal: 11.9 upbm affinity estimate (log intensity, higher = more binding, comparable within an allelic series)

## CCGCCCGG
HOXD13 [6]
  binding signal: 9.44 upbm affinity estimate (log intensity, higher = more binding, comparable within an allelic series)
HOXD13 [7]
  binding signal: 9.37 upbm affinity estimate (log intensity, higher = more binding, comparable within an allelic series)
HOXD13 [8]
  binding signal: 9.62 upbm affinity estimate (log intensity, higher = more binding, comparable within an allelic series)

## CCCTGACC
HOXD13 [6]
  binding signal: 9.5 upbm affinity estimate (log intensity, higher = more binding, comparable within an allelic series)
HOXD13 [7]
  binding signal: 9.5 upbm affinity estimate (log intensity, higher = more binding, comparable within an allelic series)
VAX1 [9]
  binding signal: 7.22 upbm affinity estimate (log intensity, higher = more binding, comparable within an allelic series)
HOXD13 [8]
  binding signal: 9.64 upbm affinity estimate (log intensity, higher = more binding, comparable within an allelic series)
VAX1 [10]
  binding signal: 7.35 upbm affinity estimate (log intensity, higher = more binding, comparable within an allelic series)
VAX1 [11]
  binding signal: 7.27 upbm affinity estimate (log intensity, higher = more binding, comparable within an allelic series)

## ACCAGGGG
HOXD13 [6]
  binding signal: 9.62 upbm affinity estimate (log intensity, higher = more binding, comparable within an allelic series)
HOXD13 [7]
  binding signal: 9.61 upbm affinity estimate (log intensity, higher = more binding, comparable within an allelic series)
HOXD13 [8]
  binding signal: 9.9 upbm affinity estimate (log intensity, higher = more binding, comparable within an allelic series)

## CAGCGGGG
HOXD13 [6]
  binding signal: 9.37 upbm affinity estimate (log intensity, higher = more binding, comparable within an allelic series)
HOXD13 [7]
  binding signal: 9.58 upbm affinity estimate (log intensity, higher = more binding, comparable within an allelic series)
HOXD13 [8]
  binding signal: 9.58 upbm affinity estimate (log intensity, higher = more binding, comparable within an allelic series)

## CCCTGGAG
HOXD13 [6]
  binding signal: 9.64 upbm affinity estimate (log intensity, higher = more binding, comparable within an allelic series)
HOXD13 [7]
  binding signal: 9.55 upbm affinity estimate (log intensity, higher = more binding, comparable within an allelic series)
HOXD13 [8]
  binding signal: 9.78 upbm affinity estimate (log intensity, higher = more binding, comparable within an allelic series)

## TCCATAAA
HOXD13 [6]
  binding signal: 10.7 upbm affinity estimate (log intensity, higher = more binding, comparable within an allelic series)
HOXD13 [7]
  binding signal: 11.9 upbm affinity estimate (log intensity, higher = more binding, comparable within an allelic series)
HOXC10
  binding signal: 11.4 upbm affinity estimate (log intensity, higher = more binding, comparable within an allelic series)
HOXD13 [8]
  binding signal: 11.7 upbm affinity estimate (log intensity, higher = more binding, comparable within an allelic series)
